Potency data for 14 compounds are collected here from PubChem BioAssay (NCATS).

What all share (experiment): qHTS profiling for inhibitors of Plasmodium falciparum proliferation (AID 504749); further: nearly all actives have a fitted effect of over 60% in size
What all share (settings): P. falciparum in erythrocytes, SYBR Green DNA, 72 h; series mostly up to 28.7 µM
A general note: In qHTS, concentration-response curves come from the screen itself.

The subject of one experiment is CP252. Put shortly: (§1)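 P. falciparum-infected erythrocytes (0.3% parasitemia, 2.5% hematocrit) incubated with compound 72 h at 37 C, 5% CO2. Parasite DNA detected by SYBR Green after lysis, overnight at room temperature; normalised to 0.29 uM artemisinin and DMSO.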
In a further experiment the test system is CP256. Put shortly:
as §1

For another experiment, the system named is CP260. The method, boiled down: as §1
Another experiment deals with CP262. Put shortly: as §1
The subject of a further experiment is CP265. Put shortly:
as §1

In a further experiment the test system is CP266. The method, boiled down:
as §1

Another experiment relates to CP268. The method, boiled down:
as §1

In a further experiment the test system is CP269. Put shortly:
as §1

A further experiment has as its system CP286. Put shortly: as §1
A further experiment concerns CP291. The method, boiled down:
as §1

In another experiment the test system is CP305. The method, boiled down:
as §1

The subject of the next experiment is CP315. The method, boiled down: as §1
The next experiment has as its system CP325. Put shortly: as §1
Another experiment has as its system CP329. The method, boiled down:
as §1

The next experiment has as its system CP335. The method, boiled down: as §1
For the next experiment, the system named is DFO2036. The method, boiled down:
as §1

Another experiment relates to DIV17. Put shortly: as §1
The next experiment has as its system DIV30. Put shortly:
as §1

For a further experiment, the system named is CP297. Put shortly:
as §1

A further experiment relates to DIV14. Put shortly: as §1

Results filed as inconclusive are left out. Calls of active or inactive are those of the source. The call rests on the fitted dose curve; in most records, active means well fitted inhibition curve with a large enough effect; inconclusive means small, poorly fitted or top-dose-only effect; inactive means flat fitted curve, though single readings scatter.
Potency means the concentration at half of the fitted maximal effect.

Take `c1cnc(N2CCN(Cc3ccc4c(c3)OCO4)CC2)nc1`: the Potency entry in the experiment on CP252, in the experiment with CP256, in the experiment with CP260, in the experiment with CP262, in the experiment on CP265 and with CP266 was “inactive” in each case. Also, the Potency result with CP268, with CP269, in the experiment on CP286, in the experiment with CP291, in the experiment with CP305 and in the experiment with CP315 was “inactive” in each case. The Potency entry with CP325, in the experiment on CP329, in the experiment on CP335, in the experiment with DFO2036, in the experiment with DIV17 and with DIV30 was “inactive” throughout.

In the case of `CCCOc1ccccc1-c1nc2n[nH]nc2c(=O)[nH]1`, the Potency entry in the experiment on CP252, in the experiment on CP256, in the experiment on CP260, with CP262, with CP265 and in the experiment with CP266 was “inactive” each time. In addition, the Potency result in the experiment with CP268, in the experiment with CP269, with CP286, in the experiment on CP291, in the experiment on CP297 and with CP305 was “inactive” in each case. For the same compound, the Potency result with CP315, in the experiment on CP325, in the experiment on CP329, in the experiment on DFO2036, in the experiment on DIV14 and with DIV17 was “inactive” in each case. In the experiment on DIV30, the Potency entry is “inactive”.

Turning to `CC(=O)Oc1cc(C(C)C)c(OCCN(C)C)cc1C`, the Potency entry in the experiment with CP252, in the experiment with CP256, in the experiment on CP260, in the experiment with CP262, in the experiment on CP265 and with CP266 was “inactive” each time. Besides, the Potency entry with CP268, in the experiment on CP269, in the experiment on CP286, in the experiment with CP291, with CP297 and with CP305 was “inactive” each time. The Potency result with CP315, with CP325, in the experiment with CP329, in the experiment with DFO2036, in the experiment on DIV14 and with DIV17 was “inactive” each time. Moreover, in the experiment with DIV30, the Potency result was “inactive”.

For the compound `CNC1(C)C2CCC(C2)C1(C)C` (stereo unspecified), the Potency entry in the experiment with CP252, in the experiment on CP256, with CP260, with CP262, in the experiment on CP265 and in the experiment on CP266 was “inactive” in each case. In addition, the Potency entry with CP268, in the experiment on CP269, with CP286, in the experiment on CP291, with CP297 and with CP305 was “inactive” throughout. Also, the Potency entry with CP315, in the experiment with CP325, with CP329, in the experiment with DFO2036, with DIV14 and in the experiment on DIV17 was “inactive” throughout. In the experiment on DIV30, the Potency entry was “inactive”.

Take `O=C1CC2(CCCC2)CC(=O)N1CCCCN1CCN(c2ncccn2)CC1`: the Potency entry with CP252, in the experiment with CP256, in the experiment with CP260, in the experiment on CP262, in the experiment with CP265 and with CP266 was “inactive” throughout. Further, the Potency entry in the experiment with CP268, with CP269, in the experiment on CP286, in the experiment with CP291, in the experiment on CP297 and in the experiment with CP305 was “inactive” in each case. For the same compound, the Potency result in the experiment on CP315, with CP325, with CP329, in the experiment on CP335, in the experiment with DFO2036 and in the experiment on DIV30 was “inactive” throughout.

Take `CCNC(=O)N1CCN(CCCC(c2ccc(F)cc2)c2ccc(F)cc2)CC1`: the Potency in the experiment with CP252 is 3.98 µM (active); in the experiment on CP256, 0.794 µM (active); with CP260, 3.16 µM (active); with CP262, 3.01 µM (active); in the experiment with CP265, 0.794 µM (active); with CP266, 6.01 µM (active). Further, the Potency in the experiment on CP268 is 2.39 µM (active); with CP269, 5.36 µM (active); with CP286 it was 2.24 µM (active); in the experiment with CP291 it was 6.01 µM (active); with CP297, 6.01 µM (active); with CP305, 6.01 µM (active). In addition, the Potency in the experiment with CP315 is 6.75 µM (active); in the experiment on CP325, 2.13 µM (active); in the experiment with CP335, 1.9 µM (active); in the experiment on DFO2036, 2.51 µM (active); in the experiment with DIV14, 7.57 µM (active); in the experiment with DIV17, 13.5 µM (active). Also, the Potency in the experiment on DIV30 was 6.75 µM (active).

For `CCN1CCc2nc(N)oc2CC1`, the Potency result in the experiment with CP252, with CP256, with CP260, with CP262, in the experiment on CP265 and in the experiment with CP266 was “inactive” throughout. Also, the Potency result with CP269, in the experiment with CP286, in the experiment on CP291, in the experiment on CP297, with CP305 and in the experiment with CP315 was “inactive” each time. Moreover, the Potency entry with CP325, in the experiment with CP329, in the experiment on CP335, with DFO2036, in the experiment with DIV14 and in the experiment on DIV17 was “inactive” throughout. Moreover, the Potency result in the experiment with DIV30 is “inactive”.

For the compound `CCCCOCCOCCOCc1cc2c(cc1CCC)OCO2`, the Potency result in the experiment on CP252, in the experiment with CP256, in the experiment with CP260, with CP262, in the experiment with CP265 and in the experiment with CP268 was “inactive” throughout. The Potency entry in the experiment on CP269, in the experiment with CP286, in the experiment on CP291, in the experiment with CP297, with CP305 and in the experiment with CP315 was “inactive” throughout. Moreover, the Potency entry with CP325, with CP329, in the experiment with CP335, with DFO2036, with DIV14 and with DIV17 was “inactive” each time. Moreover, the Potency result with DIV30 was “inactive”.

For `CC[N+](C)(C)c1cccc(O)c1`, the Potency result with CP252, in the experiment with CP256, with CP260, in the experiment with CP262, in the experiment with CP265 and in the experiment with CP266 was “inactive” in each case. In addition, the Potency entry in the experiment with CP268, with CP269, in the experiment on CP286, in the experiment on CP291, in the experiment with CP297 and with CP305 was “inactive” in each case. Also, the Potency result in the experiment on CP315, in the experiment with CP325, with CP329, in the experiment with CP335, in the experiment with DFO2036 and in the experiment on DIV14 was “inactive” throughout. The Potency entry in the experiment on DIV30 was “inactive”.

For the compound `CCCN(CCC)CCc1cccc2c1CC(=O)N2`, the Potency entry in the experiment on CP252, in the experiment with CP256, in the experiment on CP260, in the experiment on CP262, in the experiment with CP265 and in the experiment on CP266 was “inactive” throughout. Besides, the Potency result with CP268, with CP269, with CP286, in the experiment on CP291, with CP297 and in the experiment with CP305 was “inactive” throughout. In addition, the Potency result in the experiment with CP315, with CP325, in the experiment on CP329, in the experiment with DFO2036, in the experiment with DIV14 and in the experiment with DIV17 was “inactive” in each case. The Potency entry in the experiment with DIV30 was “inactive”.

As for `CN1CCN(CC(=O)N2c3ccccc3C(=O)Nc3cccnc32)CC1`, the Potency result in the experiment on CP252, in the experiment with CP256, in the experiment with CP260, with CP262, in the experiment on CP265 and in the experiment on CP268 was “inactive” each time. For the same compound, the Potency result in the experiment on CP269, in the experiment with CP286, in the experiment with CP291, in the experiment with CP305, in the experiment on CP315 and with CP325 was “inactive” throughout. Moreover, the Potency entry in the experiment with CP329, in the experiment on CP335, with DFO2036, in the experiment on DIV14, in the experiment with DIV17 and in the experiment with DIV30 was “inactive” throughout.

Take `Nc1nc(N)c2nc(-c3ccccc3)c(N)nc2n1`: the Potency entry in the experiment with CP252, with CP256, in the experiment on CP260, in the experiment with CP262, in the experiment with CP265 and in the experiment on CP266 was “inactive” throughout. In addition, the Potency entry with CP268, in the experiment with CP269, in the experiment on CP286, in the experiment on CP291, in the experiment on CP297 and in the experiment on CP305 was “inactive” in each case. Also, the Potency entry in the experiment on CP315, with CP325, in the experiment on CP329, with DFO2036, in the experiment with DIV14 and in the experiment with DIV17 was “inactive” each time. Further, the Potency entry in the experiment on DIV30 was “inactive”.

For the compound `CCO/C([O-])=N/c1c[n+](N2CCOCC2)no1`, the Potency result with CP252, with CP256, with CP260, in the experiment on CP262, in the experiment with CP265 and with CP266 was “inactive” each time. The Potency entry with CP268, in the experiment on CP269, with CP286, in the experiment on CP291, with CP297 and in the experiment with CP305 was “inactive” throughout. The Potency result in the experiment with CP315, in the experiment on CP329, in the experiment with CP335, with DFO2036, in the experiment on DIV14 and with DIV17 was “inactive” in each case. In the experiment on DIV30, the Potency result was “inactive”.

`NC1=NCC2c3ccccc3Cc3ccccc3N12` (stereo unspecified): the Potency entry in the experiment on CP252, in the experiment on CP256, in the experiment with CP260, in the experiment with CP262, in the experiment on CP265 and in the experiment with CP266 was “inactive” in each case. The Potency entry with CP268, with CP269, in the experiment with CP286, in the experiment with CP291, in the experiment with CP297 and in the experiment on CP305 was “inactive” in each case. Besides, the Potency entry with CP315, in the experiment on CP325, in the experiment on DFO2036 and with DIV30 was “inactive” each time. Further, the Potency in the experiment with DIV17 was 13.5 µM (active).
